Compounds with a hit are over-represented: about 10% of the library has one in this group of screens.
LMNA splice mod: modulators of lamin A splicing; HeLa LMNA splicing GFP/RFP minigene ratio, 48 h; Potency, µM (doses to about 46.1 µM), for inactives: top-dose ratio change, negative = inhibition, most hits filed as inhibitors; actives 0.01% (n = 200,000); active = well fitted inhibition curve with a large enough effect in the signal ratio, with a control signal flat, not every such curve was filed as active; inconclusive = small, poorly fitted or top-dose-only effect, or effect the other way, or a change in a side signal; the % refers to the signal ratio; note: potency is the fitted concentration of half-maximal effect
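Read-out is the ratio of GFP to DsRed2 object intensity, acquired by 488 nm laser-scanning cytometry on HeLa lamin A-EGFP minigene reporter cells. Compound incubation 48 hrs at 37 °C in Opti-MEM with 2% FBS; DMSO 0.5% final.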
HPGD inh: blocks human HPGD enzyme activity | actives 4.3% (n = 150,000) | purified HPGD, NADH fluorescence kinetic, PGE2 substrate | P15428 | AID 894 | Potency, µM, for the others: top-dose activity change, negative = inhibition, usual class: inhibitors; note: potency is the fitted concentration of half-maximal effect
Target sequence (P15428 whole entry, looked up): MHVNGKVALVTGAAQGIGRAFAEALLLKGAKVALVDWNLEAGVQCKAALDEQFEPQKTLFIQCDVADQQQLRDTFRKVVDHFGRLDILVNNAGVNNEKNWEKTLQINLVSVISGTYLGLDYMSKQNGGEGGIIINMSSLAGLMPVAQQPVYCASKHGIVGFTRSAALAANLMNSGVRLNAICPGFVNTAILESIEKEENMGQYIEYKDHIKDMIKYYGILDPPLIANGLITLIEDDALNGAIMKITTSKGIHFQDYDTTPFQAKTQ
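20 nM HPGD preincubated 15 min at room temperature with compound in 50 mM Tris-HCl pH 8, 0.01% Tween 20. Started with 1 mM NAD+ and 30 uM prostaglandin E2; NADH fluorescence (360/450 nm) read 5 times over 30-s intervals, last minus first.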
ALDH1A1 inh: ALDH1A1 (human) enzyme inhibition; P00352; Purified ALDH1A1, NADH fluorescence, propionaldehyde substrate; Potency, µM (highest dose often 75.3 µM), for the others: at the top dose activity, negative = inhibition, actives largely listed as inhibitors; actives 7.3% (n = 220,000); AID 1030;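 note: potency is the fitted concentration of half-maximal effect; plate controls were no enzyme wells and a reference inhibitor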
Target sequence (P00352 whole entry, looked up): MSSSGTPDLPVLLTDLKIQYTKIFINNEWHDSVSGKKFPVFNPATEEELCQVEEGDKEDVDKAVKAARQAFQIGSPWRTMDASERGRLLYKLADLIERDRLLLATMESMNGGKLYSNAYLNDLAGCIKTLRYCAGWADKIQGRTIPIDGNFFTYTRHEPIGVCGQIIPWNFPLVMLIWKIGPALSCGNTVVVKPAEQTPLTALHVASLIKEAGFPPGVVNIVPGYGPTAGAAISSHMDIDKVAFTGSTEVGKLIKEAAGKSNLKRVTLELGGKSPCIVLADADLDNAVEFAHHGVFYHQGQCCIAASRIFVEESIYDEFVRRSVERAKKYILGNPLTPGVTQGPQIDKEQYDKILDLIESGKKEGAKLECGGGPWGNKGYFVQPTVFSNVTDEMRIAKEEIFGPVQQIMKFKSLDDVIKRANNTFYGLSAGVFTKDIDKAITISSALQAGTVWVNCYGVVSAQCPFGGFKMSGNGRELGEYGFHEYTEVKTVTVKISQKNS
12-hLO inh: inhibitors of human 12-lipoxygenase (ALOX12) | purified 12-hLO, xylenol orange hydroperoxide absorbance | Potency, µM (titrated, usually from 57.1 µM), without a hit: top-dose activity change, negative = inhibition, hits mostly inhibitors | actives 0.12% (n = 150,000); active = well fitted inhibition curve with a large enough effect; inconclusive = small, poorly fitted or top-dose-only effect; note: potency is the fitted concentration of half-maximal effect; nearly all actives have a fitted effect of over 55% in size
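Purified human 12hLO (150 nM final) was preincubated with compounds for 15 min at room temperature in 25 mM Hepes pH 7.0, 0.01% Triton X-100, then reacted with 40 uM arachidonic acid for 30 min. Hydroperoxide was detected with ferrous iron/xylenol orange.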
PNC inhibitor: perinucleolar compartment assembly inhibition; PC3M PTB-GFP, PNC prevalence imaging, 16 h; active compounds read low; activity change (PNC), negative = inhibition, % at 10 µM; actives 3.1% (n = 140,000);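 active = readout at or below -70, meaning at least 70% loss of cells showing the perinucleolar compartment, a nuclear body marking cancer cells; inconclusive = readout between -30 and a set limit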;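 note: plate controls were DMSO wells for no effect and camptothecin positive control wells for full effect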
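Read-out is percentage of cells bearing a perinucleolar compartment, from automated 20x imaging of fixed, Hoechst-stained PC3M PTB-GFP cells. Cells were seeded 4 h, then exposed 16 h to compound (23 nl of library stock) in duplicate plates.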
Active calls of the source: *; ? = inconclusive; / = not tested or not shown; [ ] = remark or other dose. Unless noted, calls come from the whole dose curve; as a rule, active = well fitted inhibition curve with a large enough effect (not every such curve was filed as active); inconclusive = small, poorly fitted or top-dose-only effect, or another doubt; inactive = no such curve, though single readings can be large or run the other way. Unless noted, % is set by controls: 0 for no effect and ±100 for the full control effect.

SMILES | LMNA splice mod | HPGD inh | ALDH1A1 inh | 12-hLO inh | PNC inhibitor
CCOC(=O)C1(C(=O)OCC)CC1c1ccccc1 (stereo not drawn) | -7.7% | 0.5% | 9.0% | 1.0% | ?
O=C(C/C=N/OCc1ccccc1F)c1cnc(-c2ccc(Cl)cc2)s1 | -7.2% | -13.8% | 22.4µM* | -5.5% | -10.9
CCOc1ccccc1NC(=S)/C(=C(\[O-])c1ccc2c(c1)OCCO2)[n+]1ccc(CC)cc1 | -3.4% | ? | 20µM* | -18.6% | 35.6
CCOC(=O)c1sc(N(Cc2ccccc2)C(=O)COC(=O)c2ccc(O)cc2)nc1C | ? | ? | 14.1µM* | -5.3% | ?
O=[N+]([O-])c1ccc(Cl)c(/C=N/n2c(C3CCCCC3)n[nH]c2=S)c1 | 7.2% | 0.631µM* | ? | 2.8% | -18.9
Cc1ccc(-n2nnnc2-c2cnc(-c3cccnc3)nc2C(F)(F)F)cc1 | 9.6% | -1.4% | 8.4% | -5.4% | -3.5
CCn1c(/C=C/Nc2ccccc2)[n+](CC)c2cc(Cl)c(Cl)cc21 | -10.9% | -2.3% | 9.1% | -0.8% | -96.0*
O=C(NNC(=S)Nc1ccc(F)cc1)c1ccccc1OC(F)F | -19.5% | -14.3% | ? | -6.0% | ?
O=C(CSc1nc2ccccc2c(=O)[nH]1)N1CCCCCC1 | 10.2% | ? | ? | -0.9% | 8.6
CCOC(=O)c1c(C)oc2nc(C)nc(NCCc3ccc(SC)cc3)c12 | 13.3%[46 µM] | / | / | / | /
COC(=O)CCCOc1ccc(Cl)cc1Cl | -8.1% | -29.7% | 12.5% | 2.8% | /
O=C(NCCSc1ccccc1)c1cncc(Br)c1 | 4.6% | -16.8% | 25.1µM* | -0.2% | 7.6
Cc1nc(C)c(C(=O)Nc2ccc(Oc3ccccc3)cc2)o1 | ? | -17.8% | 31.6µM* | 0.3% | ?
Cc1n[nH]c(C)c1C(=O)CC1(O)C(=O)N(CCc2ccccc2)c2ccc(Br)cc21 (stereo not drawn) | -2.4% | -11.3% | ? | 3.6% | 20.0
CCc1ccc(C2=NN(S(C)(=O)=O)C(c3cccs3)C2)cc1 (stereo not drawn) | ? | -29.7% | 20µM* | -11.2% | -100.0*
O=S(=O)(Cc1ccccc1)c1nnnn1-c1ccccc1 | / | -20.2% | 0.447µM* | / | /
CCc1nc(N[C@H](C(=O)O)C(C)CC)c2oc3ccccc3c2n1 (stereo partly drawn) | 0.4%[0.0737 µM] | -6.5% | 0.501µM* | -1.1% | 25.4
O=C(CCCOc1ccc(Cl)cc1Cl)Nc1ccccn1 | / | / | 0.5% | / | /
CCOC(=O)c1cccc(-n2c(C)cc(C=O)c2C)c1 | ? | -0.7% | 11.2µM* | -2.6% | ?
O=c1[nH]c(=O)n([C@@H]2C[C@H](O)[C@H](CO)O2)cc1I | ? | -7.9% | 10.2%[20.9 µM] | 1.3%[25.6 µM] | /
CCOC(=O)C1(C(=O)O)NC(=O)CC1c1ccccc1 (stereo not drawn) | -6.0% | -8.3% | -8.3% | 1.3% | -95.2*
CCc1nnc(NS(=O)(=O)c2ccc(N=Cc3c(C)[nH]n(-c4cccc(Cl)c4)c3=O)cc2)s1 | -5.6% | 12.6µM* | ? | 22.1% | ?
COc1ccc(C2SCCN2C(=S)Nc2cccc(C(F)(F)F)c2)cc1 (stereo not drawn) | -13.5% | -14.1% | -7.0% | -8.4% | -82.3*
Cc1ccc(/C=C(\C#N)C(=O)N2CCCC2)c(C)c1 | / | / | -2.8% | / | /
O=C(O)c1cccnc1SC1CC(=O)N(Cc2ccccc2)C1=O (stereo not drawn) | 0.2% | -3.2% | -8.8% | 13.4% | 23.5
SMILES | LMNA splice mod | HPGD inh | ALDH1A1 inh | 12-hLO inh | PNC inhibitor
Cc1c(C(=O)N(C)Cc2ccccc2)oc2ccc(S(=O)(=O)N3CCCC3)cc12 | ? | -3.0% | 22.4µM* | -6.3% | 14.9
CCOc1ccc(NC(=O)CN2CCN(CC(=O)Nc3ccc(F)c(F)c3)CC2)cc1 | -3.3% | -6.1% | 3.98µM* | -2.4% | ?
Cc1ccccc1NC(=S)Nc1cccc2cnccc12 | 13.5%[9.22 µM] | / | ? | / | /
CN=C(Nc1ccc(C(=O)OC)cc1)SC1CC(=O)N(c2ccccc2F)C1=O (stereo not drawn) | -12.1% | -9.7% | 9.0% | -0.7% | -108.4*
O=C(CN1CCN(S(=O)(=O)c2cc(Cl)ccc2Cl)CC1)Nc1ccc2c(c1)OCCO2 | -12.3% | -3.6% | 8.91µM* | 5.1% | -13.9
CCCn1c2ccccc2c2nnc(SC(CC)C(=O)Nc3cc(C)on3)nc21 (stereo not drawn) | ? | -7.1% | ? | -5.2% | -13.5
Nc1ccc(N2CCN(c3cccc(Cl)c3)CC2)cc1 | ? | -10.4% | 14.1µM* | ? | 11.4
O=C(/C=C/c1ccncc1)c1ccc2c(c1)OCCO2 | / | / | 0.891µM* | / | /
COc1ccccc1CN1CCCC2(CCN(C(=O)c3cccc(F)c3)CC2)C1 | / | -3.7% | 7.5% | 4.2% | /
Cc1cc(C(=O)N/N=C/c2ccc(N(C)C)cc2)c2ccccc2n1 | / | / | 35.5µM* | / | /
O=C(NCCN1CCCC1)c1ccc(Cc2nc3ccccc3[nH]2)cc1 | / | -3.4% | 8.7% | 0.3% | /
Cc1cnc(C(=O)OCC(=O)NC23CC4CC(CC(C4)C2)C3)cn1 | -1.0% | -0.1% | 25.1µM* | -2.9% | 14.6
Cc1cccc(Cn2c(CN3CCN(Cc4ccccc4)CC3)nc3c2c(=O)[nH]c(=O)n3C)c1 | -6.8% | -6.3% | -2.3% | -9.2% | 37.3
CCCc1cc(=O)n2[nH]c(-c3ccccc3)cc2n1 | -12.1% | ? | ? | 6.5% | -100.0*
CCOC(=O)COc1cc2c(C(=O)OCC)c(C)oc2cc1Br | 5.9% | 0.2% | -9.7% | -1.6% | ?
COc1ccc(/C=C2/C(=O)N(c3nc4ccccc4s3)N=C2CSc2ccc(Cl)cc2)cc1 | ? | 14.1µM* | ? | -14.4% | -4.0
CCc1ccc(NC(=O)C(=O)NCC(c2ccc3c(c2)OCO3)N2CCN(C)CC2)cc1 (stereo not drawn) | -7.0%[46 µM] | / | / | / | /
CCCCNC(=O)N1CCc2ccccc2C1 | 1.2% | -6.0% | 1.9% | 0.6% | -113.8*
O=C(CN1CCCN(Cc2ccccc2Cl)S1(=O)=O)Nc1ccc2c(c1)OCCO2 | -1.2%[46 µM] | / | / | / | /
O=C(NC1CCCCC1)c1ccc2c(c1)N(Cc1ccccc1Cl)C(=O)c1ccccc1S2 | -5.2%[46 µM] | / | / | / | /
N[C@@](CC(=O)O)(Cc1ccccc1)C(=O)O | / | -2.6% | -5.7%[13.5 µM] | 3.0%[11.4 µM] | /
CCN(C(=O)CSc1ncnc2sc(C)c(C)c12)C1CCS(=O)(=O)C1 (stereo not drawn) | -26.1%[46 µM] | / | ? | / | /
Fc1cccc(C2NC(=S)NC3=C2N2CCC3CC2)c1 (stereo not drawn) | 4.3% | -3.6% | ? | 0.1% | 9.0
O=C(CN1CCN(c2ccccc2O)CC1)Nc1cc([N+](=O)[O-])ccc1Cl | 7.6%[46 µM] | / | 22.4µM* | / | /

Compound activity deposited in PubChem by National Center for Advancing Translational Sciences (NCATS).
